A selection: hits, their analogues and other compounds. The true share with any hit is near 2.9%.
Beta2AR agonist = human beta-2 adrenergic receptor agonism by FAP. Am2.2-beta2AR cells, FAP receptor internalization, flow cytometry. 340,000 tested, 0.43% active. P07550. AID 504454. response, % (concentration not given with the values);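 active = response above a set limit, near 3 SD of response in nonfluorescent compounds, cut at about 42% in these data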
GRK2 aptamer HTS = blocks RNA aptamer binding to human GRK2 | 330,000 tested, 0.59% active | AID 488847 | bead flow cytometry, FAM-aptamer displacement from GRK2 | P25098 | inhibition of aptamer binding, % at 10 µM;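 active = inhibition of aptamer binding above 40%, roughly 3 SD of noise, on plates passing a quality check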;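 also: median bead fluorescence of bound FAM aptamer so fluorescent compounds give negative values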
Target sequence (P25098 whole entry, looked up): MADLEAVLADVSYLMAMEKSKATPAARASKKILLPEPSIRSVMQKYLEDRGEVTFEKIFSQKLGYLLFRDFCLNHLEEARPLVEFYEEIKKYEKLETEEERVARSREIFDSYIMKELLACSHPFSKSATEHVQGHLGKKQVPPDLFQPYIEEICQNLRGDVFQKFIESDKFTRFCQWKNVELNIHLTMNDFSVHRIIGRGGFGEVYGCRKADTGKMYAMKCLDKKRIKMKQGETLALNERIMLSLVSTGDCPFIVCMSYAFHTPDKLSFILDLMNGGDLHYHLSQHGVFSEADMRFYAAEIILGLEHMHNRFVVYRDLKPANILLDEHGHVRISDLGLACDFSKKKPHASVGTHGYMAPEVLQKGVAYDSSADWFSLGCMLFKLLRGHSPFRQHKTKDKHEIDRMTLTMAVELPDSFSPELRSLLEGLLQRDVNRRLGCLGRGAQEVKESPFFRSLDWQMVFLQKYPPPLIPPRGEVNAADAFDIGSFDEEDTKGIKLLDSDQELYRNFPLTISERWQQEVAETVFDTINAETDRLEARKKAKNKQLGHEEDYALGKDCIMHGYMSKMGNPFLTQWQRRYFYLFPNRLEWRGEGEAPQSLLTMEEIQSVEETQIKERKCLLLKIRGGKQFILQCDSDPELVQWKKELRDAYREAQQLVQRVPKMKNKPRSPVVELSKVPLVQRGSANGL
PP1 counter = blocks human PP1-alpha phosphatase, a PP5 counter-screen; purified PP1alpha, OMFP fluorescence; inhibition, % at 6.7 µM; P62136; 320,000 tested, 0.9% active;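 active = inhibition above the mean inhibition of all tested compounds plus 3 SD, computed separately for each screening campaign, cut at about 15% in these data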
Granule exo inh = blocks lytic granule exocytosis; inhibition, % at 10 µM; TALL-104 LAMP-1 surface exposure, flow cytometry; cells stimulated with thapsigargin and PMA; 360,000 tested, 0.66% active;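 active = inhibition above about 55%, limit read from the data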
NadD inh = NadD (S. aureus) enzyme inhibition | AID 602399 | inhibition, % at 20 µM | 360,000 tested, 0.78% active | purified NadD enzyme, colorimetric absorbance read-out; in the data active = inhibition above about 26%
* hit, by the source's call; . = no result given.

SMILES	Beta2AR agonist	GRK2 aptamer HTS	PP1 counter	Granule exo inh	NadD inh
Cc1ccccc1C1C(C#N)=C2N=C(N)c3c(sc4c3CCCCC4)N2C2=C1C(=O)CC(C)(C)C2 (configuration not stated)	-23	3	15*	1	24
CCN(CC)c1ccc(CNCc2cccs2)cc1	1	1	17*	0	-4
Cc1ccc(-n2nc3c(c2NC(=O)c2ccc(S(=O)(=O)N4CCOCC4)cc2)CSC3)c(C)c1	6	1	4	1	34*
COc1ccc(/C=C(/C(=O)c2cccs2)N2C=CC=CC2=C(C#N)C#N)cc1	77*	.	.	44	-1
O=[N+]([O-])c1ccc(S(=O)(=O)Nc2ccc(-c3ccc(N4CCCC4)nn3)cc2)cc1	-1	2	0	1	21
COc1ccc(NC(=O)CSc2sc3c(O)cc(=O)[nH]c3c2C#N)c(OC)c1	6	7	13	-4	7
Cc1ccccc1NC(=O)CCCCCN1C(=O)[C@@H]2Cc3ccccc3CN2C1=O	-5	2	-3	13	-14
COCCN(CC(=O)NC1CCCCC1)C(=O)/C=C/C(=O)c1ccc(OC)cc1O	91*	.	.	44	-1
COC(=O)C1=C(C(=O)OC)[C@@H]2N(Cc3ccccc3)c3ccccc3[C@@]23C[C@@H](C(=O)OC)N(C(=O)NC(C)(C)C)C3=N1	2	1	1	-7	-1
O=c1c2c(nc3c(-c4cccc5ccccc45)c[nH]n13)CCC2	-3	3	17*	2	7
Cc1c(C)c2ccc(OCC(=O)Nc3nccs3)cc2oc1=O	-14	0	9	-3	0
CC(C)(C)C(=O)NC(=S)NNC(=O)c1sc2ccccc2c1Cl	8	49*	-5	23	-1
COc1cccc(C(=O)Nc2ccc3c(c2)C(=O)c2ccccc2C3=O)c1	8	0	33*	-2	0
COc1ccc(CC(=O)Nc2ccc(S(=O)(=O)Nc3cc(C)nc(C)n3)cc2)cc1OC	.	.	.	-7	2
O=C(NC(NC(=S)Nc1ccccc1)C(Cl)(Cl)Cl)c1cccc(Cl)c1 (configuration not stated)	2	0	5	1	1
Cc1ccc(/C=C2\SC(=S)N(CCC(=O)NNC(=O)c3ccc(O)cc3)C2=O)cc1	4	6	3	-1	45*
Cc1cc(C(=O)NC2CCCc3c2cnn3-c2ccc(C(C)(C)C)cc2)n[nH]1 (configuration not stated)	17	6	3	9	5
C=CCC(=O)N(CC)CC1CCCN(CCc2cccc(F)c2)C1 (configuration not stated)	-5	0	.	22	3
Cc1ccc(NC(=S)N=Nc2c(O)n(C)c3ccc(S(=O)(=O)N4CCOCC4)cc23)cc1C	4	7	-3	-1	31*
C[C@@H]1CN([C@H](C)CO)C(=O)c2cc(NC(=O)Nc3ccc(C(F)(F)F)cc3)ccc2O[C@H]1CN(C)Cc1ccc(Cl)c(Cl)c1	-1	4	.	10	33*
Cc1ccc(C(=O)/C=C/c2ccccc2[N+](=O)[O-])cc1	63*	2	-3	4	-7
COc1cccc(-n2nnc3c(=O)n(Cc4ccc(C)cc4)cnc32)c1	0	0	1	-6	-4
O=C(Nc1ccc(S(=O)(=O)Nc2nccs2)cc1)c1nn(-c2ccccc2)ccc1=O	58*	10	6	11	19
CCc1cc2c(COC(=O)c3cccc(S(C)(=O)=O)c3)cc(=O)oc2cc1O	61*	0	2	2	4
Cn1c(-c2ccccc2)c(/C=N/NC(=O)c2cccnc2)c2ccccc21	-13	1	4	0	6
SMILES	Beta2AR agonist	GRK2 aptamer HTS	PP1 counter	Granule exo inh	NadD inh
O=C(c1ccc2nsnc2c1)N1CCN(c2ccc([N+](=O)[O-])cc2)CC1	-5	1	0	2	-10
O=C(NCc1nc2ccccc2[nH]1)C1=C[C@@H](c2ccccc2)C[C@@H](OCc2ccc(CO)cc2)O1	-10	1	-3	71*	6
O=C(N/N=C/c1ccc(Cl)cc1)c1cc(-c2cccnc2)nc2ccccc12	15	0	17*	-4	1
O=C(NCCc1ccccn1)c1c(-c2ccsc2)sc2ccccc12	11	70*	.	-2	1
OC(Cc1cccc(Br)c1)c1ncc(-c2cccc(C(F)(F)F)c2)[nH]1 (configuration not stated)	.	.	.	14	-1
Cc1ccc(C2=N/C(=C/N3CCOCC3)C(=O)O2)cc1	-5	0	-5	4	0
COc1ccc(NC(=O)CN2c3cccc4cccc(c34)S2(=O)=O)cc1OC	.	.	.	-2	-4
O=C(Nc1cccc(N=Cc2cc(Cl)cc(Br)c2O)c1)c1ccco1	25	5	-2	5	20
COc1ccccc1NC(=S)N=Nc1c(O)[nH]c2ccc(Br)cc12	0	0	8	-3	30*
CN(C)CCC(=O)N1C/C(=C/c2ccccc2)C(=O)/C(=C\c2ccccc2)C1	21	.	.	68*	-7
O=C(c1cc2ccccc2o1)N(Cc1nnc(-c2ccccc2Cl)o1)C1CC1	6	0	15*	0	-10
O=C1NCCCC1C(=O)N/N=C/c1cccc(Cl)c1 (configuration not stated)	5	2	-4	8	-1
COCCOC(=O)c1c(NC(=O)COC(=O)Cc2cccc(OC)c2)sc(C(N)=O)c1C	5	83*	0	1	-1
Cc1cnc(CN(C)C(=O)CC2C(=O)NCCN2CCCc2ccccc2)[nH]1 (configuration not stated)	1	0	-3	5	-1
O=CNc1ccc2c(c1)Cc1cccc(NC=O)c1-2	0	.	.	4	1
COc1ccc(/C=C2/C(=O)N(c3ccccc3)N=C2C)cc1Br	76*	4	-1	-17	3
C=CCc1cc(C=Nc2ccc(N3CCOCC3)cc2)cc(OCC)c1O	4	.	.	7	-3
N/C(=N\N=Cc1ccc2c(c1)OCO2)NN=Cc1ccc2c(c1)OCO2	7	.	.	34	28
COc1cccc(-c2nn3c(-c4ccccn4)nnc3s2)c1	-16	0	17*	0	4
CCCCN1CC(N2CCN(CCN(C)C)CC2)CS1(=O)=O (configuration not stated)	.	.	.	-1	-2
O=C(COc1ccc2ccc(=O)oc2c1)Nc1cc([N+](=O)[O-])ccc1F	60*	2	0	4	7

Assay outcomes deposited in PubChem BioAssay by several laboratories.
